CCHF vOTU inh – CCHFV vOTU protease inhibitors, primary screen, biochemical, Pep-AMC substrate, fluorescence; 370,000 compounds, 0.55% hits; inhibition, % at 11.5 µM; AID 651958, 2012; Crimean-Congo hemorrhagic fever virus L polyprotein viral ovarian tumor (vOTU) protease …
GDH-TPI inh – GDH-TPI coupling enzyme inhibitors, primary screen, artefact control for M. tuberculosis FBA inhibitor project, biochemical, absorbance, full deck. GDH-TPI coupled enzyme counterscreen, NADH absorbance. inhibition, % at 4.8 µM. 360,000 compounds, 1.2% hits. AID 588335, 2011
Mtb bLac sens – beta-lactam sensitization of Mtb H37Rv, H37Rv | 330,000 compounds, 0.27% hits | inhibition, % at 25 µM | M. tuberculosis H37Rv growth with meropenem, percent inhibition; call rule not given here;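 also: growth measured after seven days incubation then overnight dye step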
Mtb FBA inh – Mtb FBA enzyme inhibitors, primary screen, biochemical, fluorescence, strain H37Rv; purified M. tuberculosis FBA, fluorescence read-out; inhibition, % at 1 µM; 360,000 compounds, 2.3% hits; AID 588726, 2011; in the data active = inhibition above about 27%
RecA splice inh – Mtb RecA intein splicing inhibitors, primary screen, biochemical, fluorescence, HTS; 290,000 compounds, 0.75% hits; cell-free RecA intein splicing; AID 2221, 2009; inhibition, % (concentration not given with the values); Protein RecA (Mycobacterium tuberculosis (strain ATCC 25618 / H37Rv)), P9WHJ3; in the data active = inhibition above about 30%
Target sequence (P9WHJ3 whole entry, looked up, canonical isoform): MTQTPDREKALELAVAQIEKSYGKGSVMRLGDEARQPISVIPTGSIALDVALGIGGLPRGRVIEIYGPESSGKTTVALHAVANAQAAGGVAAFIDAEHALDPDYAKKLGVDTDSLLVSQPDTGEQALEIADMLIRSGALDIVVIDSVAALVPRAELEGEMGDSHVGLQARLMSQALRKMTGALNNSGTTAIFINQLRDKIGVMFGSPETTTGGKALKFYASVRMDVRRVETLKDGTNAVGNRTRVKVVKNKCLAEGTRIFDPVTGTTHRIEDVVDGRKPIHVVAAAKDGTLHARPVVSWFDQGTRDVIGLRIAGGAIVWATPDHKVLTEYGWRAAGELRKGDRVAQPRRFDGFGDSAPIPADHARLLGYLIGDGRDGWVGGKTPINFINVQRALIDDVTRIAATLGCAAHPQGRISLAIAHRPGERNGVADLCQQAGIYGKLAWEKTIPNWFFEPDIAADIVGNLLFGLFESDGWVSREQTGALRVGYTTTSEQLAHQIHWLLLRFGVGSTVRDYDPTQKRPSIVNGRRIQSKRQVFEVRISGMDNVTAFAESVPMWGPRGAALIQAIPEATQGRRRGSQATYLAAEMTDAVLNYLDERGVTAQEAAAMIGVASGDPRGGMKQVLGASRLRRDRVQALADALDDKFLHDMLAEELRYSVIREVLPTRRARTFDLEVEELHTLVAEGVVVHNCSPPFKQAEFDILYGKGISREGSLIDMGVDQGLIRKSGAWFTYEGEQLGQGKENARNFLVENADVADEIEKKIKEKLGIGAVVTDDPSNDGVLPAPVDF
A number is an active result. The list is not random: actives were taken first. Their share in the collection is about 4.2%. Rule as the data show it, unless noted: active = inhibition above about 30%; inactive = the rest.

How did O=C(CCS(=O)(=O)c1ccc(Cl)cc1)NCCN1C(=O)S/C(=C\c2ccccc2F)C1=O do in these assays?
CCHF vOTU inh: inactive; GDH-TPI inh: inactive; Mtb bLac sens: inactive; Mtb FBA inh: inactive; RecA splice inh: inactive

How did CCOC(=O)N1CCN(c2ncnc3c2[nH]c2ccc(OC)cc23)CC1 do in these assays?
CCHF vOTU inh: inactive; GDH-TPI inh: inactive; Mtb bLac sens: inactive; Mtb FBA inh: 124.7; RecA splice inh: inactive

Results for COc1ccc2nc(-c3ccc(N)cc3)[nH]c2c1 ?
CCHF vOTU inh: inactive; GDH-TPI inh: inactive; Mtb bLac sens: inactive; Mtb FBA inh: active; RecA splice inh: inactive

How did CCOC(=O)N1CCN(C(=O)C[C@H]2C(=O)N(CCCOC)C3=CCCCC[C@]32C(=O)OC)CC1 do in these assays?
CCHF vOTU inh: inactive

How did O=C(Nc1cccc(OC(=O)c2ccc(Br)o2)c1)c1ccccc1 do in these assays?
CCHF vOTU inh: inactive; GDH-TPI inh: inactive; Mtb bLac sens: inactive; Mtb FBA inh: inactive; RecA splice inh: 43

How did Cc1ccc2nc(-c3ccc(NC(=O)CSc4nnc(-c5ccccc5)n4Cc4ccco4)cc3)sc2c1 do in these assays?
CCHF vOTU inh: inactive

Results for O=C1c2cc(O)c(O)cc2OC(c2ccc(O)c(O)c2)C1O (configuration not stated) ?
CCHF vOTU inh: inactive; GDH-TPI inh: 32; Mtb FBA inh: inactive

What do the screens show for `CCC[C@@H](/C=C/C(=O)OC(C)(C)C)Sc1ccc(OC)cc1`?
CCHF vOTU inh: inactive

How did CCNC(=S)Nc1ccc(C)c(Cl)c1 do in these assays?
CCHF vOTU inh: inactive; GDH-TPI inh: inactive; Mtb bLac sens: inactive; Mtb FBA inh: inactive; RecA splice inh: inactive

How did Cc1ccc(CNC(=O)CCS(=O)(=O)c2cc3c(cc2Br)CCN3C(=O)C2CC2)o1 do in these assays?
CCHF vOTU inh: inactive

How did O=C(Nc1ncc2c(n1)-c1ccccc1CC2)C1CC1 do in these assays?
CCHF vOTU inh: inactive; GDH-TPI inh: inactive; Mtb bLac sens: inactive; Mtb FBA inh: inactive; RecA splice inh: inactive

How did Cc1ccc2c(c1)C1CS(=O)(=O)N(CC(C)C)C(=O)N1C2 (configuration not stated) do in these assays?
CCHF vOTU inh: inactive

Results for Cc1ccc(C)c(NC2=C(Cl)C(=O)OC2OC(=O)c2ccco2)c1 (configuration not stated) ?
CCHF vOTU inh: inactive; GDH-TPI inh: inactive; Mtb bLac sens: inactive; Mtb FBA inh: inactive; RecA splice inh: 46

Results for Cc1nn(-c2ccccc2)c2sc(C(=O)N3CCC4(CC3)OCCO4)cc12 ?
CCHF vOTU inh: inactive

How did CCCCN1CC[C@@H](C)Oc2cc(Br)ccc2S1(=O)=O do in these assays?
CCHF vOTU inh: inactive

How did CCC(C)C1C(C#N)=C(N)Oc2n[nH]c(C)c21 (configuration not stated) do in these assays?
CCHF vOTU inh: inactive; GDH-TPI inh: inactive; Mtb bLac sens: inactive; Mtb FBA inh: inactive; RecA splice inh: inactive

Results for COc1cc(/C=N/N2C(=O)CSC2=S)ccc1O ?
CCHF vOTU inh: inactive; GDH-TPI inh: 38; Mtb bLac sens: inactive; Mtb FBA inh: inactive; RecA splice inh: inactive

How did O=C(NNC(=O)c1cc2cc3ccccc3nc2s1)c1ccc(F)cc1 do in these assays?
CCHF vOTU inh: inactive; GDH-TPI inh: 34; Mtb bLac sens: inactive; Mtb FBA inh: inactive; RecA splice inh: inactive

How did Cn1c(=O)c2cc(NC(=O)NCCc3cccs3)ccc2n1-c1ccc(C(C)(C)C)cc1 do in these assays?
GDH-TPI inh: inactive; Mtb FBA inh: inactive

What do the screens show for `CC(NS(=O)(=O)/C=C/c1ccccc1)C(=O)NCCc1ccc(S(N)(=O)=O)cc1` (configuration not stated)?
CCHF vOTU inh: inactive; GDH-TPI inh: inactive; Mtb bLac sens: inactive; Mtb FBA inh: inactive; RecA splice inh: inactive

What do the screens show for `COc1cc(/C=N/NC(=S)NCCc2ccccc2)cc(OC)c1OC`?
CCHF vOTU inh: inactive; GDH-TPI inh: 41; Mtb bLac sens: inactive; Mtb FBA inh: inactive; RecA splice inh: inactive

What do the screens show for `O=Cc1sc(=O)n(Cc2cccc(C(=O)O)c2)c1Cl`?
CCHF vOTU inh: inactive; GDH-TPI inh: inactive; Mtb bLac sens: inactive; Mtb FBA inh: inactive; RecA splice inh: 54.0

How did Cc1cc(=O)oc2c(CN3CC(C)OC(C)C3)c(O)c(Cl)cc12 (configuration not stated) do in these assays?
CCHF vOTU inh: inactive; GDH-TPI inh: inactive; Mtb bLac sens: inactive; Mtb FBA inh: active; RecA splice inh: inactive

How did O=C(N/N=C/c1cccnc1)c1cc2ccccc2o1 do in these assays?
CCHF vOTU inh: inactive; GDH-TPI inh: 31.1; Mtb bLac sens: inactive; Mtb FBA inh: inactive; RecA splice inh: inactive

What do the screens show for `COc1cc2cc(CN(C(=O)NC3CCCCC3)C3CCCC3)c(=O)[nH]c2cc1OC`?
CCHF vOTU inh: inactive; GDH-TPI inh: inactive; Mtb bLac sens: inactive; Mtb FBA inh: inactive; RecA splice inh: inactive

Results for C(=N\NC1=NCCCCC1)/c1c[nH]c2ccccc12 ?
CCHF vOTU inh: inactive; GDH-TPI inh: 38.7; Mtb bLac sens: inactive; Mtb FBA inh: inactive; RecA splice inh: inactive

How did COc1ccc(C[N+]2=C(N)N[C@@]3(C=C(C)Cn4c(=O)n(-c5ccccc5)c(=O)n43)C2)c(OC)c1 do in these assays?
CCHF vOTU inh: inactive

How did COc1ccc(/C=N/NC(=O)c2ccco2)cc1OCc1ccccc1 do in these assays?
CCHF vOTU inh: inactive; GDH-TPI inh: 40; Mtb bLac sens: inactive; Mtb FBA inh: inactive; RecA splice inh: inactive

What do the screens show for `O=C(Cc1c[nH]c2ccccc12)Nc1ccc(Nc2cccnc2)c(-c2ccc(F)c(F)c2)c1`?
CCHF vOTU inh: inactive

How did COc1ccc(/C(C)=N/Nc2ccc(C(=O)O)cc2)cc1OC do in these assays?
CCHF vOTU inh: inactive; GDH-TPI inh: 56; Mtb bLac sens: inactive; Mtb FBA inh: inactive; RecA splice inh: inactive

What do the screens show for `O=C(COc1cc2oc(=O)c3c(c2cc1Cl)CCC3)Nc1ccc(CN2CCOCC2)cc1`?
CCHF vOTU inh: inactive; GDH-TPI inh: inactive; Mtb bLac sens: inactive; Mtb FBA inh: inactive; RecA splice inh: inactive

Results for COc1cc(C(C#N)N2CCCCC2)ccc1O (configuration not stated) ?
CCHF vOTU inh: inactive; GDH-TPI inh: 33.9; Mtb bLac sens: inactive; Mtb FBA inh: inactive; RecA splice inh: inactive

How did O=C1CN(c2nc3nonc3nc2N2CCCCC2)CCN1 do in these assays?
CCHF vOTU inh: inactive; GDH-TPI inh: 35.4; Mtb bLac sens: inactive; Mtb FBA inh: inactive; RecA splice inh: inactive

What do the screens show for `CCN(CC)CCN1C(=O)C(=O)/C(=C(/O)c2c(C)[nH]c(C(=O)OC)c2C)C1c1ccc(C)o1` (configuration not stated)?
CCHF vOTU inh: inactive; GDH-TPI inh: inactive; Mtb bLac sens: inactive; Mtb FBA inh: inactive; RecA splice inh: inactive

What do the screens show for `CC(C)C[C@@H](CN1CCCC1CN1C(=S)NC[C@@H]1Cc1ccccc1)N1C[C@H](Cc2ccc(O)cc2)N(CCc2ccccc2)C1=S` (some centres not stated)?
CCHF vOTU inh: inactive
